Results on 16 sequences are retold here after the OligoGym collection.
Also: reference of the scale not given here.

One test addresses CTCFL. Put plainly: pooled miR-30 sensor sort-seq; sequence = guide strand. The note with it: shRNA.
Turning to TTGTATAAAAACATTTGTCTTT, the sensor-assay potency score (higher = more potent) is -0.651.

In turn, TTGAATTATGTAAAACATCTTT showed a sensor-assay potency score (higher = more potent) of -0.709.

Take TTAGAAGTTGCTTCTGTCGGAA: the sensor-assay potency score (higher = more potent) was -0.207.

Regarding TTTATGTTTCTTCTCACTCTGC, the sensor-assay potency score (higher = more potent) is -0.0954.

A further test concerns the target CTDSP1. The description is as above. The note with it: shRNA.
On to TCCAGGTCGATGACCACGCAGA, for which the sensor-assay potency score (higher = more potent) is -1.79.

In the case of TAGACCTGGTGGACCACCCCAT, the sensor-assay potency score (higher = more potent) was -0.5.

The sequence TGAGCACTGAGTACACGTCGTC gave a sensor-assay potency score (higher = more potent) of -0.158.

For the sequence TATTGGACTGGGGTCTTAGGGA, the sensor-assay potency score (higher = more potent) was -0.481.

Sequence TTGTTCACTGGCTTGAAGGAGC had a sensor-assay potency score (higher = more potent) of -0.757.

In the case of TTGGACTGGGGTCTTAGGGATG, the sensor-assay potency score (higher = more potent) was -1.55.

TACAGCATTGTCTGGATGGAAG: the sensor-assay potency score (higher = more potent) is -1.6.

The sequence TTGTCCAGGATGAGCACCCGCC registered a sensor-assay potency score (higher = more potent) of -0.921.

For TTTGAAGGCACTGACACGGGGC, the sensor-assay potency score (higher = more potent) amounted to 0.517.

TTCACTGGCTTGAAGGAGCTGT: the sensor-assay potency score (higher = more potent) came to 0.427.

For the sequence TCGATGACCACGCAGATCTTGT, the sensor-assay potency score (higher = more potent) was -1.32.

Turning to TACACGTCGTCCACACGGCTGA, the sensor-assay potency score (higher = more potent) was -0.19.
